# CHX counter – counter-screen for Shiga toxin inhibitors: cycloheximide protein synthesis inhibition. cell reporter, cycloheximide protein synthesis inhibition counterscreen. max response, %. 12% of 300,000 active. AID 2314; in the data active means max response mostly above about 13%, no sharp cut-off; inactive means mostly below about 14%; further: read at 38.3 µM for the half of the compounds with a filed dose; 0% is about no effect
# TbPYK inhibitor – T. brucei pyruvate kinase inhibition; Potency, µM (doses to about 76.8 µM), for the others: at the top dose activity, negative = inhibition, usual class: inhibitors; 0.12% of 410,000 active; TbPYK enzyme, Kinase-Glo Plus ATP luminescence, 45 min; Q57TT1; further: potency means the concentration at half of the fitted maximal effect; on the % scale 0 is the no-effect control and ±100 the full control effect; nearly all actives have a fitted effect of over 50% in size
#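 Activity of T. brucei pyruvate kinase was followed by Kinase-Glo Plus luminescence after the enzyme reacted 45 min at room temperature with 130 uM ADP (final) and substrate. Test compounds were added before ADP at multiple concentrations.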
# Shiga inhibitor – Shiga toxin inhibition | inhibition, % at 38.7 µM | 9.2% of 290,000 active | AID 2315 | Vero cells, Shiga toxin protein synthesis inhibition reporter; in the data active means inhibition mostly above about 28%, no sharp cut-off; inactive means mostly below about 43%; further: 0% is about no effect
# LmPK inhibitor – inhibitors of Leishmania mexicana pyruvate kinase; 0.37% of 290,000 active; purified LmPK, Kinase-Glo ATP luminescence, 1 h; AID 1721; Potency, µM (top dose mostly 57.5 µM), for the others: at the top dose activity change, negative = inhibition, usual class: inhibitors; further: potency means the concentration at half of the fitted maximal effect; on the % scale 0 is the no-effect control and ±100 the full control effect
# Target sequence (Q27686 whole entry, looked up): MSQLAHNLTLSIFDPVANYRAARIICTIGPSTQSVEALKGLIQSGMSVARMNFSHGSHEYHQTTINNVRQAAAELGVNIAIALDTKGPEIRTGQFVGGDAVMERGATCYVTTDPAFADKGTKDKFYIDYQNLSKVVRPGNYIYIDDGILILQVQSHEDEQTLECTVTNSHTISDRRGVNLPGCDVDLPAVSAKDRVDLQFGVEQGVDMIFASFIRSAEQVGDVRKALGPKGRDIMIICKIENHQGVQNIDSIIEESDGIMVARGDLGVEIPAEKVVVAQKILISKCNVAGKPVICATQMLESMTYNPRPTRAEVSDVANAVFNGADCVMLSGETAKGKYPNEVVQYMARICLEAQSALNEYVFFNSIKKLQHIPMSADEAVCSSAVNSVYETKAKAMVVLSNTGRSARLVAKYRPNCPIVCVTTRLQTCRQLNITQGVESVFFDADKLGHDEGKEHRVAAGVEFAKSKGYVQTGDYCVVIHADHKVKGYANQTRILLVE
#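 Purified LmPK (0.1 nM) with 0.5 mM PEP and 0.1 mM ADP in imidazole buffer pH 7.2 with MgCl2/KCl, 1 h at room temperature. ATP formed was read by luciferase luminescence and normalized to no-enzyme and uninhibited controls.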
# Giardia FBPA inh – blocks Giardia fructose-bisphosphate aldolase activity. Potency, µM (top dose mostly 59.6 µM), without a hit: at the top dose activity, negative = inhibition, usual class: inhibitors. A8B2U2. purified Giardia FBPA. 0.71% of 290,000 active; further: potency means the concentration at half of the fitted maximal effect; on the % scale 0 is the no-effect control and ±100 the full control effect; nearly all actives have a fitted effect of over 55% in size
#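 40 nM FBPA preincubated 10 min at RT with compound (up to 57.5 uM final), then substrate plus GAPDH/TPI/NAD/arsenate coupling and diaphorase/resazurin added. Fluorescence read after 20 min at RT, 525/598 nm.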
# RE007 growth inh – less growth of the S. pombe RE007 Vpr strain; S. pombe RE007 Vpr strain, BacTiter-Glo ATP luminescence, 24 h; Potency, µM (top dose mostly 92.2 µM), without a hit: at the highest dose activity change, negative = less growth, actives largely listed as inhibitors; AID 651644; 0.21% of 360,000 active; active means well fitted falling curve with a large enough effect; inconclusive means small, poorly fitted or top-dose-only effect; inactive means no such curve, though single readings can be large or run the other way; further: potency means the concentration at half of the fitted maximal effect; on the % scale 0 is the no-effect control and ±100 the full control effect; nearly all actives have a fitted effect of over 50% in size
#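 Fission yeast strain RE007, carrying one chromosomally integrated HIV-1 vpr copy, was seeded at OD 0.01 in PMG+AL medium with 23 nL pinned compound. After 24 h at 30 °C and 99% humidity, viability was read by BacTiter-Glo luminescence.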
# * = called active by the depositor; ? = inconclusive; · = no result given; [ ] = dose if it differs, or a comment. Only a selection was taken, and hits are over-represented in it overall. Unless noted, the call rests on the fitted dose curve; in most records, active means well fitted curve in the direction sought with a large enough effect; inconclusive means small, poorly fitted or top-dose-only effect, or another doubt; inactive means no such curve, though single readings can be large; an effect the other way counts as inactive or inconclusive.
SMILES,CHX counter,TbPYK inhibitor,Shiga inhibitor,LmPK inhibitor,Giardia FBPA inh,RE007 growth inh
COC(=O)CSc1ncc2c(n1)-c1ccccc1N(Cc1cccc(F)c1)S2(=O)=O,·,0.5%,·,·,·,·
COc1ccc(N2CCN(C(c3ccccc3)c3nnc(-c4ccccc4Cl)o3)CC2)cc1 (centres undefined),·,2.4%,·,·,·,·
O=C(c1ccco1)n1nc(NCc2ccccc2)nc1NCc1ccccc1,9.9*,5.6%,37.2*,-1.1%,-8.1%,6.5%
CCN(CC)Cc1cc(CCNC(=O)c2ccc(Cl)cc2)ccc1O,17.4*,4.3%,21.0,4.5%,0.0%,2.5%
O=C(Cn1cnc2c(oc3ccccc32)c1=O)Nc1ccccc1C(F)(F)F,·,3.7%,·,·,·,·
COc1ccc(C2CC(c3ccccc3)=NN2C(=O)CSc2ncn[nH]2)cc1 (centres undefined),17.1*,1.2%,35.6,7.0%,5.2%,-1.6%
O=C(NC1CCCC1)c1noc2c1CCCCC2,36.9*,6.7%,152.0*,-11.1%,-2.4%,?
Cc1cc(C(=O)N=Nc2c(O)n(C)c3ccccc23)c(C)o1,27.4*,-5.3%,-4.6,-29.3%,4.8%,-12.3%
CCC(C)(C)C1CCc2[nH]nc(C(=O)NCC3CC3)c2C1 (centres undefined),·,-5.9%,·,·,·,-0.4%
CCOC(=O)c1sc(NC(=O)c2sccc2C)cc1C,62.8*,-24.4%,70.0*,?,-15.5%,-18.9%
C/C(=N\NC(=O)c1ccc(O)cc1)c1ccc(NC(=O)Cc2ccccc2)cc1,36.3*,8.4%,170.2*,-3.8%,·,5.8%
COC(=O)c1cc2sc(C)cc2n1CC(=O)Nc1cccc(SC)c1,·,0.7%,·,·,·,·
CCC1=Nc2cc(C(=O)N3CCC(C)CC3)ccc2Sc2ccc(C)cc21,·,5.1%,·,·,·,·
CC(=O)CCSc1nnc(-c2cccc(S(=O)(=O)N3CCOCC3)c2)o1,·,-10.2%,·,·,·,-13.6%
CCCn1cnc2cc(NCc3ccc(OC)cc3OC)ccc21,·,-18.0%,·,·,·,·
CCN(c1ccccc1)S(=O)(=O)c1cc([N+](=O)[O-])ccc1N,28.4*,3.3%,58.3*,3.2%,5.1%,-6.3%
COc1cccc(-c2cc(C(=O)NCc3ccc(F)cc3)no2)c1,·,1.7%,·,·,·,·
C=CCc1ccc(OCc2ccc(C(=O)O)o2)c(OC)c1,56.0*,-2.9%,86.8*,2.5%,11.2%,5.0%
O=[N+]([O-])c1ccc2c(c1)-c1ccccc1C2O (centres undefined),·,15.8µM*,·,·,·,-1.9%
Cc1ccccc1OCC(=O)NC1CCCCCCC1,11.7,0.4%,59.4*,6.0%,-2.4%,8.9%
CCOc1ccccc1NC(=O)C1CCN(S(=O)(=O)Cc2ccccc2)CC1,·,0.5%,·,·,·,·
Cc1ccc(-c2cnc3ccccc3n2)cc1C,28.4*,-11.3%,63.3*,?,5.6%,-15.6%
Cc1ccc(-c2n[nH]c(=S)n2/N=C/C=C\c2ccccc2[N+](=O)[O-])cc1,-2.4,?,-3.4,-9.1%,?,1.5%
CC1(C(=O)OCC(=O)Nc2ccc(C(N)=O)cc2)CC1(Cl)Cl (centres undefined),6.2,-1.1%,14.1,0.2%,0.4%,4.9%
CCCOc1cccc(C(=O)N2CCCCC2CCN2CCCCC2)c1 (centres undefined),·,2.9%,·,·,·,·
SMILES,CHX counter,TbPYK inhibitor,Shiga inhibitor,LmPK inhibitor,Giardia FBPA inh,RE007 growth inh
CSc1nccc(N/N=C/c2ccccc2)n1,59.4*,4.4%,89.6*,-5.1%,-0.7%,-1.4%
CCCCOC(=O)c1ccc(OC(=O)N2CCOCC2)cc1,28.9*,2.2%,32.9,-2.7%,14.9%,-21.8%
COc1ccc(/C=N/NC(=O)C(=O)N2CCCC2)cc1,36.2*,0.9%,66.6,-0.9%,-0.4%,6.3%
Cc1cc(C(=O)CN2C(=O)C(=O)N(CC(C)C)C2=O)c(C)n1-c1ccccc1F,16.9*,5.8%,60.9,1.8%,-21.6%,2.5%
CN(C)c1ncccc1-c1nc2ccccc2s1,17.5,-6.4%,23.1,-3.9%,5.3%,1.4%
CCOC(=O)c1sc(-c2ccc(OC)cc2)cc1N,43.9*,-0.2%,131.7*,-6.6%,-0.7%,-11.4%
Cc1cc(C(=O)Nc2cccc([N+](=O)[O-])c2C)cs1,26.3*,1.3%,23.0,0.4%,-3.4%,-13.6%
Nc1c2c(nc3sc4c(c13)CCCCC4)CCCC2,61.8*,1.3%,137.2*,-7.0%,-0.8%,-21.3%
CO[C@H]1[C@@H](O)[C@H](N)[C@@H](O[C@H]2O[C@@H]([C@H](C)N)CC[C@H]2N)[C@H](O)[C@@H]1N(C)C(=O)CN,·,7.8%,·,·,·,·
COc1ccccc1OCc1ccc(C(=O)OCC2CCCO2)o1 (centres undefined),41.0*,-4.2%,23.2,-4.4%,3.5%,-0.3%
COc1ccc2nc(NC(=O)C3COc4ccccc4O3)sc2c1 (centres undefined),29.8*,0.0%,77.1*,5.8%,0.5%,-18.5%
O=C(/C=C/c1ccc2c(c1)OCCCO2)c1ccc2ccccc2c1O,11.9*,-0.9%,39.6*,-3.0%,-17.1%,24.3%
O=[N+]([O-])c1ccccc1N/N=C/c1ccc2c(c1)OCO2,39.6*,-21.1%,68.1*,?,3.4%,-2.7%
COc1ccc(C(=O)C(CN2CCCC2)c2ccccc2)cc1 (centres undefined),24.9*,2.7%,9.2,3.5%,-3.9%,?
COC(=O)C1=C(C)N(Cc2ccccc2)[C@]23O[C@](C(=O)OC)(C(=O)N2C1c1ccccc1)C1CCCC(=O)C13 (some centres undefined),·,·,·,·,-0.2%[12.9 µM],·
O=C(O)c1ccc(/C=N/N2CCN(c3ccccc3)CC2)cc1,33.6*,0.4%,87.7*,-8.7%,2.3%,-1.3%
CC(C)(C)C(=O)OCc1cc(=O)n2nc(C3CCCCC3)sc2n1,·,-2.7%,·,·,·,·
Cc1cc(CN(C)C(=O)c2cc(COc3ccc(C)c(C)c3)on2)on1,56.2*,-9.6%,63.6*,-13.8%,·,-4.1%
COc1ccccc1NC(=O)Cn1c(=O)oc2cc(S(=O)(=O)NCc3ccccc3)ccc21,·,1.0%,·,·,·,·
O=C(Nc1ccc(Cl)cc1)Nc1ccc(N2CCOCC2)cc1,19.3*,-6.2%,30.4*,-3.2%,-1.4%,-15.0%
COCCNC(=O)C1(C(F)(F)F)C/C(=C/CCO)CCCO1 (centres undefined),8.7,·,2.5,·,3.9%,·
O=C(NNc1ccc([N+](=O)[O-])cc1)c1ccccc1F,25.1*,-6.9%,21.2,-2.9%,-3.8%,28.5%
COc1cccc(CSc2nnc(-c3ccncc3)n2N)c1,-3.0,3.7%,-7.0,-3.6%,0.5%,0.3%
CCC(C(=O)Nc1cc(-c2nc3cccnc3s2)ccc1C)c1ccccc1 (centres undefined),·,-7.8%,·,·,·,·
COC(=O)CCC(=O)OC1(C)C(=O)C2=CN(CC(C)C)C(c3ccc(OC)cc3)=CC2=C(Br)C1=O (centres undefined),-1.7,·,-1.8,-3.3%[11.5 µM],0.998µM*,·
Clc1ccc(/C=N/Nc2nnc(Cl)c3ccccc23)cc1,18.1*,-10.1%,55.0*,-3.3%,0.1%,11.5%
CN(C)c1ccc(CNC(=O)CN2CCSc3ccc(S(=O)(=O)N(C)C)cc32)cc1,·,-3.7%,·,·,·,·

# Screening data from PubChem BioAssay.
